Measured values from PubChem BioAssay (Tox21).
Records with an inconclusive call do not appear. Calls of active or inactive are those of the source. Unless noted, calls come from the whole dose curve; as a rule, active = well fitted curve in the direction sought with a large enough effect in the repeat runs; inconclusive = weak or mixed curves; inactive = no such curve, though single readings can be large; an effect the other way counts as inactive or inconclusive.

What was measured:
[1] = qHTS assay to identify small molecule agonists of the peroxisome proliferator-activated receptor delta (PPARd) signaling pathway - cell viability counter screen (AID 743211); note: % is set by controls: 0 for no effect and ±100 for the full control effect; nearly all actives have a fitted effect of over 55% in size
In short: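 Viability was measured as CellTiter-Glo luminescence (30 min, room temperature) in the same wells as the beta-lactamase readout. GeneBLAzer PPARd UAS-bla HEK293H cells received compound after 5 h plating and were incubated 17 h at 37 C.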

[2] = target: Peroxisome proliferator-activated receptor delta (Homo sapiens) (UniProt Q03181); assay: qHTS assay to identify small molecule agonists of the peroxisome proliferator-activated receptor delta (PPARd) signaling pathway (AID 743212; calls by dose curve; note: % is set by controls: 0 for no effect and ±100 for the full control effect)
In short: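 A PPARd-bla HEK293H line with beta-lactamase under an Upstream Activator Sequence is treated with compounds at 37 C. Substrate loading for 2 h at room temperature precedes the fluorescence measurement.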

[3] = qHTS assay to identify small molecule antagonists of the peroxisome proliferator-activated receptor delta (PPARd) signaling pathway - cell viability counter screen (AID 743213); note: % is set by controls: 0 for no effect and ±100 for the full control effect; nearly all actives have a fitted effect of over 50% in size
In short: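 In this counter screen, HEK293H cells carrying a UAS-beta-lactamase reporter are co-treated with test compounds and 300 nM L165041 (final) for 17 h at 37 C; cell viability is quantified by CellTiter-Glo luminescence.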

[4] = target: Peroxisome proliferator-activated receptor delta (Homo sapiens) (UniProt Q03181); assay: qHTS assay to identify small molecule antagonists of the peroxisome proliferator-activated receptor delta (PPARd) signaling pathway (AID 743215; active = well fitted inhibition curve with a large enough effect in the signal ratio in the repeat runs, not every such curve was filed as active; the % refers to the signal ratio;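 note: cells stimulated with agonist L165041 at 300 nM final during compound exposure; series mostly up to about 62 µM; % is set by controls: 0 for no effect and ±100 for the full control effect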)
In short: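 Inhibition of L165041-driven (300 nM final) PPARd signaling is scored in HEK293H UAS-bla cells. Exposure lasts 17 h at 37 C; beta-lactamase activity is then read by FRET substrate fluorescence after 2 h at room temperature.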

[5] = target: Bile acid receptor (Homo sapiens) (UniProt Q96RI1); assay: qHTS assay to identify small molecule antagonists of the farnesoid-X-receptor (FXR) signaling pathway (AID 743217; active = well fitted inhibition curve with a large enough effect in the signal ratio in the repeat runs, not every such curve was filed as active; the % refers to the signal ratio; note: % is set by controls: 0 for no effect and ±100 for the full control effect)
In short: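 Antagonist mode against 50 uM (final) chenodeoxycholic acid stimulation in FXR-bla HEK 293T cells, 16 h at 37 °C. Inhibition detected as reduced beta-lactamase activity via LiveBLAzer B/G FRET fluorescence after 2 h at room temperature.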

[6] = qHTS assay to identify small molecule agonists of the farnesoid-X-receptor (FXR) signaling pathway - cell viability counter screen (AID 743218); note: % is set by controls: 0 for no effect and ±100 for the full control effect; nearly all actives have a fitted effect of over 45% in size
In short: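 Cytotoxicity counter-screen run in parallel, same wells: FXR-UAS-bla HEK 293T cells dosed 16 h at 37 C, viability read by CellTiter-Glo luminescence after 30 min at room temperature.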

[7] = target: Bile acid receptor (Homo sapiens) (UniProt Q96RI1); assay: qHTS assay to identify small molecule agonists of the farnesoid-X-receptor (FXR) signaling pathway (AID 743220; active = well fitted activation curve with a large enough effect in the signal ratio in the repeat runs, not every such curve was filed as active; the % refers to the signal ratio; note: % is set by controls: 0 for no effect and ±100 for the full control effect)
In short: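 Beta-lactamase reporter under UAS control in GeneBLAzer FXR HEK 293T cells (5000/well) measured with LiveBLAzer FRET substrate after 2 h at room temperature. Compound exposure lasted 16 h at 37C.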

[8] = qHTS assay to identify small molecule antagonists of the farnesoid-X-receptor (FXR) signaling pathway - cell viability counter screen (AID 743221; active = well fitted cell-killing curve with a large enough effect in the repeat runs, not every such curve was filed as active; note: % is set by controls: 0 for no effect and ±100 for the full control effect; nearly all actives have a fitted effect of over 50% in size)
In short: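 Cytotoxicity counter screen run in the FXR-bla reporter wells: HEK 293T cells exposed to compound with 50 uM (final) chenodeoxycholic acid for 16 h, 37 C, then viability measured by CellTiter-Glo luminescence after 30 min, room temperature.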

[9] = target: Vitamin D3 receptor (Homo sapiens) (UniProt P11473); assay: qHTS assay to identify small molecule agonists of the vitamin D receptor (VDR) signaling pathway (AID 743222; calls by dose curve; note: % is set by controls: 0 for no effect and ±100 for the full control effect)
In short: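 Quantitative HTS agonist-mode screen: compounds in DMSO were pin-transferred onto VDR-bla cells and incubated 16 h at 37C, 5% CO2. Reporter activity was detected with LiveBLAzer B/G FRET substrate after 2 h at room temperature.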

[10] = qHTS assay to identify small molecule antagonists of the vitamin D receptor (VDR) signaling pathway - cell viability counter screen (AID 743225); note: % is set by controls: 0 for no effect and ±100 for the full control effect; nearly all actives have a fitted effect of over 50% in size
In short: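 Cytotoxicity counter screen read by CellTiter-Glo luminescence (30 min, room temperature) in the same wells as the VDR-bla antagonist readout. HEK 293T VDR-UAS-bla cells had 16 h at 37C with compound and 3 nM (final) 1-alpha,25-dihydroxyvitamin D3, then 2 h with FRET substrate.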

[11] = qHTS assay to identify small molecule agonists of the NFkB signaling pathway (AID 1159509; active = well fitted curve in the direction sought with a large enough effect in the signal ratio in the repeat runs, not every such curve was filed as active; the % refers to the signal ratio)
In short: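 NFkB-bla ME-180 cells carry a beta-lactamase reporter under an NF-kB response element. They were plated overnight, then exposed to compounds for 5 h at 37 C. Read-out is LiveBLAzer FRET after 1.5 hr at room temperature (405 nm excitation; 460/530 nm emission).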

[12] = qHTS assay to identify small molecule agonists of the endoplasmic reticulum stress response signaling pathway (AID 1159516; active = well fitted activation curve with a large enough effect in the signal ratio in the repeat runs, not every such curve was filed as active; the % refers to the signal ratio; note: % is set by controls: 0 for no effect and ±100 for the full control effect)
In short: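 Tox21 10K library screened in quantitative HTS format on ESRE-bla HeLa cells, a beta-lactamase reporter under ER stress response element control; 5 hr treatment, FRET read.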

[13] = qHTS assay to identify small molecule agonists of the endoplasmic reticulum stress response signaling pathway - cell viability counter screen (AID 1159517; calls by dose curve; note: series mostly up to about 61 µM; % is set by controls: 0 for no effect and ±100 for the full control effect; nearly all actives have a fitted effect of over 50% in size)
In short: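 CellTiter-Glo was added to wells already read for beta-lactamase FRET, and luminescence was recorded 30 min later. Cells: ESRE-bla HeLa, 1,500 per well, compound exposure 5 hr at 37 C.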

[14] = qHTS assay to identify small molecule antagonists of the retinoid-related orphan receptor gamma (ROR-gamma) signaling pathway - cell viability counter screen (AID 1159520)
In short: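 Tet-on ROR gamma CHO cells (1,000/well) were plated 4 hr, given compounds in DMSO for 2 hr at 37 C, then induced with 1 uM final doxycycline for 16 hr. Viability was read as ATP by CellTiter-Glo luminescence after 30 min.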

[15] = target: Nuclear receptor ROR-gamma (Homo sapiens) (UniProt P51449); assay: qHTS assay to identify small molecule antagonists of the retinoid-related orphan receptor gamma (ROR-gamma) signaling pathway (AID 1159521; note: nearly all actives have a fitted effect of over 50% in size; note: potency is the fitted concentration of half-maximal effect)
In short: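 Antagonist read-out: drop in luminescence (ONE-Glo) from an RORE-LUC reporter in CHO cells with doxycycline-inducible ROR-gamma; 2 hr compound pretreatment, 1 uM doxycycline, 16 hr incubation at 37 C.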

[16] = qHTS assay to identify small molecule agonists of the AP-1 signaling pathway - cell viability counter screen (AID 1159525; calls by dose curve; note: nearly all actives have a fitted effect of over 55% in size)
In short: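 ME-180 AP-1-bla, 2500 cells/well, Opti-MEM + 0.5% dialyzed FBS; overnight 37 °C; cpd 15-pt titration, 5 h 37 °C; CellTiter-Glo 30 min RT; luminescence read; normalised to TOAB and DMSO controls.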

[17] = qHTS assay to identify small molecule agonists of the AP-1 signaling pathway (AID 1159526; calls by dose curve; note: % is set by controls: 0 for no effect and ±100 for the full control effect)
[18] = qHTS assay to identify small molecule agonists of the NFkB signaling pathway - cell viability counter screen (AID 1159515; calls by dose curve; note: series mostly up to about 61 µM; % is set by controls: 0 for no effect and ±100 for the full control effect; nearly all actives have a fitted effect of over 55% in size)
In short: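 Multiplexed viability readout: after the 5 hr compound exposure and 1.5 hr FRET substrate step, CellTiter-Glo reagent went into the same NFkB-bla ME-180 wells; ATP luminescence was measured after 30 min at room temperature.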

[19] = qHTS assay to identify small molecule agonists of the vitamin D receptor (VDR) signaling pathway - cell viability counter screen (AID 743224)
In short: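 Viability is measured in the same wells as the VDR-bla reporter assay: after 16 h compound treatment and 2 h substrate loading, CellTiter-Glo is added and luminescence read 30 min later.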

[20] = target: Vitamin D3 receptor (Homo sapiens) (UniProt P11473); assay: qHTS assay to identify small molecule antagonists of the vitamin D receptor (VDR) signaling pathway (AID 743223; active = well fitted inhibition curve with a large enough effect in the signal ratio in the repeat runs, not every such curve was filed as active; the % refers to the signal ratio; note: % is set by controls: 0 for no effect and ±100 for the full control effect)
In short: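 Antagonist mode: compound added to VDR-bla cells alongside agonist 1alpha,25-dihydroxyvitamin D3 (3 nM final), incubation 16 h at 37C. Read-out is LiveBLAzer FRET fluorescence, 2 h at room temperature.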

Sequence of Vitamin D3 receptor (Homo sapiens) (P11473 whole entry, looked up): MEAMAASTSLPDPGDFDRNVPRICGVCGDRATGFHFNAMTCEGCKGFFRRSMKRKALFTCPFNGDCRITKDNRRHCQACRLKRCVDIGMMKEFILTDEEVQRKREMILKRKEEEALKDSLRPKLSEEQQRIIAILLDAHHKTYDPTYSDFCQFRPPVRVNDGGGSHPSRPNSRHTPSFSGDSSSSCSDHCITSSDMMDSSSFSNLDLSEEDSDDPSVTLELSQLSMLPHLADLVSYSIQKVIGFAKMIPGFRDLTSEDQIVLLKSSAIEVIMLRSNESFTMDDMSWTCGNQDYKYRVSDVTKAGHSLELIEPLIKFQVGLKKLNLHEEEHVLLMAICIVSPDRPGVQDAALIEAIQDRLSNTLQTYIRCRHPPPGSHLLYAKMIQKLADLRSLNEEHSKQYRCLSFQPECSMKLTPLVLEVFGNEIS
Sequence of Peroxisome proliferator-activated receptor delta (Homo sapiens) (Q03181 whole entry, looked up): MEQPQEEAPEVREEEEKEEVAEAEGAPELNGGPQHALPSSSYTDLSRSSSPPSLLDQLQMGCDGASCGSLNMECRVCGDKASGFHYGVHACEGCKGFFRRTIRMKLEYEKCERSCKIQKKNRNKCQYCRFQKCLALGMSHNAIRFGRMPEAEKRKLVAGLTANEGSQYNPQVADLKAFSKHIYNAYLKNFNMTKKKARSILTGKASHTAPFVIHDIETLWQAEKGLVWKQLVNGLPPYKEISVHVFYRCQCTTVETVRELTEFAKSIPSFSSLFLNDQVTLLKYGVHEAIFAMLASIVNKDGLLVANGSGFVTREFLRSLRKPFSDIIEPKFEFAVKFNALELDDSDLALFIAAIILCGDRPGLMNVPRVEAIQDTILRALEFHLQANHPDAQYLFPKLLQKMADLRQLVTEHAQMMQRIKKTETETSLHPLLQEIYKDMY
Sequence of Bile acid receptor (Homo sapiens) (Q96RI1 whole entry, looked up): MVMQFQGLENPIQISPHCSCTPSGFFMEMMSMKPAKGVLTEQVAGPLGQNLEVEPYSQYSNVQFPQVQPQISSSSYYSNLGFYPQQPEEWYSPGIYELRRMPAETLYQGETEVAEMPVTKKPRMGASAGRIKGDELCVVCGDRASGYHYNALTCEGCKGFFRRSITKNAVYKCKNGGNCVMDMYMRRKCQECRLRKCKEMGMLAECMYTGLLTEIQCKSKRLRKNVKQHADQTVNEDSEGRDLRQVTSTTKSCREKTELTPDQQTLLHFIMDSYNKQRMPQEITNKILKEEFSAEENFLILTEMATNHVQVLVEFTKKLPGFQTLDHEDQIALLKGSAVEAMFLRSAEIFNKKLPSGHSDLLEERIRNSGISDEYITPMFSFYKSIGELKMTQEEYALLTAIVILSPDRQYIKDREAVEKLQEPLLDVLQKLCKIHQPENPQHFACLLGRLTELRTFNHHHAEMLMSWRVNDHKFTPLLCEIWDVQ

CO/N=C(/C(=O)N[C@@H]1C(=O)N2C(C(=O)OCOC(=O)C(C)(C)C)=C(C)CS[C@H]12)c1csc(N)n1
inactive: Potency [1] | outcome [2] | Potency [3] | Potency [4] | outcome [5] | Potency [6] | outcome [7] | Potency [8] | outcome [9] | Potency [10] | outcome [11] | outcome [12] | outcome [13] | outcome [14] | Potency [15] | Potency [16] | outcome [17]

COC(=O)c1ccc(C)cc1C1=NC(C)(C(C)C)C(=O)N1 (centres undefined)
inactive: Potency [1] | outcome [2] | Potency [3] | Potency [4] | Potency [6] | outcome [9] | Potency [10] | outcome [11] | outcome [18] | outcome [12] | outcome [14] | Potency [15] | outcome [17]

Nc1c[n+](N2CCOCC2)no1
inactive: Potency [1] | outcome [2] | Potency [3] | Potency [4] | outcome [5] | Potency [6] | outcome [7] | Potency [19] | Potency [10] | outcome [11] | outcome [18] | outcome [12] | outcome [14] | Potency [15] | outcome [17]

CCCc1cc(C(N)=S)ccn1
inactive: Potency [1] | Potency [3] | Potency [8] | Potency [19] | Potency [10] | outcome [11] | outcome [18] | outcome [12] | outcome [14] | Potency [15] | Potency [16] | outcome [17]

CC(C)(O)C#CC(C)(C)O
inactive: Potency [1] | outcome [2] | Potency [3] | Potency [4] | Potency [19] | Potency [10] | outcome [11] | outcome [18] | outcome [12] | outcome [14] | Potency [15] | Potency [16] | outcome [17]

N[C@H](C(=O)O)c1ccc(O)cc1
inactive: Potency [1] | outcome [2] | Potency [3] | Potency [4] | Potency [6] | Potency [8] | outcome [9] | outcome [20] | Potency [19] | Potency [10] | outcome [11] | outcome [18] | outcome [12] | activity, negative = cytotoxicity [14] 3.98% [at 19 µM] | Potency [15] | outcome [17]

CCOC(=O)c1ccc(C)cc1
inactive: Potency [1] | outcome [2] | Potency [3] | Potency [4] | Potency [6] | Potency [8] | outcome [9] | Potency [19] | Potency [10] | outcome [11] | outcome [18] | outcome [12] | outcome [14] | Potency [15] | Potency [16] | outcome [17]

CCC(=O)OC(C)c1ccccc1 (centres undefined)
inactive: Potency [1] | outcome [2] | Potency [3] | Potency [4] | outcome [5] | Potency [6] | outcome [7] | Potency [8] | outcome [9] | Potency [10] | outcome [11] | outcome [18] | outcome [12] | outcome [14] | Potency [15] | outcome [17]

CCN1CCC[C@H]1CNC(=O)c1cc(S(N)(=O)=O)ccc1OC
inactive: Potency [1] | Potency [3] | Potency [6] | outcome [9] | outcome [20] | Potency [19] | Potency [10] | outcome [11] | outcome [18] | outcome [12] | outcome [14] | Potency [15] | Potency [16] | outcome [17]

CCO[Si](CCC1CCC2OC2C1)(OCC)OCC (centres undefined)
inactive: Potency [1] | outcome [2] | Potency [3] | Potency [4] | outcome [5] | Potency [6] | outcome [7] | Potency [8] | outcome [9] | outcome [20] | Potency [19] | Potency [10] | outcome [11] | outcome [12] | outcome [13] | outcome [14] | Potency [15] | Potency [16] | outcome [17]

O=C1CCCC(=O)C1
inactive: Potency [1] | Potency [3] | outcome [5] | outcome [7] | Potency [8] | outcome [9] | outcome [20] | Potency [19] | Potency [10] | outcome [11] | outcome [18] | outcome [12] | outcome [14] | Potency [15] | Potency [16] | outcome [17]

N[C@H]1CN(c2c(F)cc3c(=O)c(C(=O)O)cn(C4C[C@H]4F)c3c2Cl)CC12CC2 (some centres undefined)
inactive: Potency [1] | Potency [3] | Potency [6] | outcome [9] | Potency [19] | Potency [10] | outcome [11] | outcome [18] | outcome [12] | outcome [14] | Potency [15] | Potency [16] | outcome [17]

ClC(Cl)(Br)Br
inactive: Potency [1] | outcome [2] | Potency [3] | Potency [4] | Potency [6] | Potency [8] | outcome [9] | outcome [20] | Potency [19] | Potency [10] | outcome [11] | outcome [18] | outcome [12] | outcome [14] | Potency [15] | Potency [16] | outcome [17]

CCn1nc(C(=O)O)c(=O)c2cc3c(cc21)OCO3
inactive: Potency [1] | outcome [2] | Potency [3] | Potency [4] | Potency [6] | Potency [8] | outcome [9] | Potency [19] | Potency [10] | outcome [11] | outcome [18] | outcome [12] | outcome [14] | Potency [15] | Potency [16] | outcome [17]

CCCCCSCCCCC
inactive: Potency [1] | outcome [2] | Potency [3] | Potency [4] | outcome [5] | Potency [6] | outcome [7] | Potency [8] | Potency [19] | Potency [10] | outcome [11] | outcome [12] | outcome [13] | outcome [14] | Potency [15] | Potency [16] | outcome [17]

CN1N=C(C(N)=O)CCC1=O
inactive: Potency [1] | outcome [2] | Potency [3] | Potency [6] | outcome [9] | Potency [19] | Potency [10] | outcome [11] | outcome [18] | outcome [12] | outcome [14] | Potency [15] | Potency [16] | outcome [17]

NC(=O)COCCN1CCN(C(c2ccccc2)c2ccc(Cl)cc2)CC1 (centres undefined)
inactive: Potency [1] | outcome [2] | Potency [4] | Potency [6] | Potency [8] | outcome [20] | Potency [19] | Potency [10] | outcome [11] | outcome [18] | outcome [12] | outcome [14] | Potency [16] | outcome [17]
active: Potency [15] 2660 nM
